# An excerpt weighted towards active compounds, which were near 19% of everything screened.
# DT40 TDP1 CPT: growth inhibition of DT40 Tdp1-/-;hTDP1 cells with camptothecin (screen for TDP1 inhibitors). Potency, µM (top dose mostly 46.2 µM), for the others: at the highest dose activity change, negative = growth inhibition, most hits filed as inhibitors. chicken DT40 Tdp1-/-;hTDP1 cells + 20 nM CPT, ATP luminescence, 48 h. hit rate 12% among 420,000. AID 686979; further: potency means the concentration at half of the fitted maximal effect; nearly all actives have a fitted effect of over 55% in size
#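 Chicken DT40 Tdp1-/- cells stably complemented with human TDP1 were seeded at 400 cells/well in medium containing 20 nM camptothecin, exposed to pin-transferred compounds, and grown at 37 °C for at least 48 hr. Viability was read as ATP luminescence.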
# HT1080 IDH1KD tx: toxicity to HT-1080 IDH1 knockdown cells (counter line); HT-1080 IDH1 knockdown viability, ATP luminescence, 48 h; Potency, µM (titrated, usually from 46.1 µM), for inactives: at the highest dose activity, negative = toxicity, most hits filed as cytotoxic; hit rate 2% among 360,000; AID 686971;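 further: potency means the concentration at half of the fitted maximal effect; 0% = DMSO wells and -100% = cell-free medium wells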
#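 In this qHTS, HT-1080 cells depleted of IDH1 are exposed for 48 h at 37 °C to compound titrations. Toxicity is scored from CellTiter-Glo luminescence, with DMSO as full viability and medium alone as none.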
# IL1B secr inh: inflammasome signaling inhibition, IL-1 beta readout; THP-1 LPS/ATP IL-1B secretion, AlphaLISA, 16 h; hits give low values; activity change, % at 57.5 µM; hit rate 4.7% among 360,000; in the data active means activity change below about -50%; inconclusive means mostly about -30% to -49%
#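 Secreted IL-1B measured by AlphaLISA bead assay after 16 h compound exposure of THP-1 cells; compounds (final up to 57.5 uM) added 1 h before LPS (250 ng/mL) and ATP (1.25 mM) stimulation; lower signal means less secretion.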
# TDP1 cell noCPT: qHTS for Inhibitors of human tyrosyl-DNA phosphodiesterase 1 (TDP1): qHTS in cells in absence of CPT; DT40 Tdp1-/- hTDP1 cells, no CPT, ATP luminescence, 48 h; Potency, µM (series often up to 46.2 µM), inactives show top-dose activity change, negative = growth inhibition, usual class: inhibitors; hit rate 15% among 420,000; further: potency means the concentration at half of the fitted maximal effect; nearly all actives have a fitted effect of over 55% in size
#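 Compound effects on proliferation are scored in DT40 Tdp1-/-;hTDP1 cells in the absence of CPT. ATP levels (CellTiter-Glo luminescence) are recorded after a ≥48 hr, 37 °C incubation.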
# HT1080-NT tox: kills 2HG-producing HT-1080-NT fibrosarcoma cells; hit rate 1.6% among 360,000; HT-1080-NT fibrosarcoma viability, CellTiter-Glo ATP luminescence, 48 h; Potency, µM (highest dose often 46.1 µM), without a hit: top-dose activity, negative = less viability, actives largely listed as cytotoxic; AID 686970;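 further: NT is the 2HG producing partner of a matched IDH1 knockdown line; potency means the concentration at half of the fitted maximal effect; 0% = DMSO-treated cells and -100% = media-only wells without cells; nearly all actives have a fitted effect of over 55% in size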
#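 Read-out is CellTiter-Glo luminescence after 10 minutes at room temperature, following 48 hours' compound treatment of HT-1080-NT cells (750 cells/well, RPMI, 5% FBS, 37 degrees C).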
# * marks the source's active call; other numbers are inactive results; ? = inconclusive; / = no result given; ! = repeats disagree; [ ] = remark or other dose. Unless noted, the call rests on the fitted dose curve; in most records, active means well fitted curve in the direction sought with a large enough effect; inconclusive means small, poorly fitted or top-dose-only effect, or another doubt; inactive means no such curve, though single readings can be large; an effect the other way counts as inactive or inconclusive. Unless noted, on the % scale 0 is the no-effect control and ±100 the full control effect.
SMILES,DT40 TDP1 CPT,HT1080 IDH1KD tx,IL1B secr inh,TDP1 cell noCPT,HT1080-NT tox
O=c1c2ccccc2c(C=Nc2cccc(O)c2)c(O)n1-c1ccc2c(c1)OCO2,6.5µM*,1%,?,12µM*,-6%
Cc1ccc(-c2ccc(/C=N/n3cnnc3)o2)cc1Cl,10%,-18%,-28,-24%,-6%
Cc1nc(N2CCN(C)CC2)c2nnn(Cc3ccccc3)c2n1,-18%,-1%,/,?,-3%
CN1CC2([N+](=O)[O-])CC=C(OCCO)C([N+](=O)[O-])(C1)C2 (centres undefined),5%,6%,14,-5%,19%
Fc1ccc(-[n+]2nc(Nc3ccccc3)sc2-c2ccc(OCc3ccccc3)cc2)cc1,16µM*,-13%,2,23µM*,-10%
CCCCCCC(=O)N1CCC(c2nc3c(nnn3Cc3ccccc3Cl)c(=O)[nH]2)CC1,18µM*,11µM*,-16,?,13µM*
O=C(/C=C/c1ccccc1)NC(=S)NNC(=O)c1cccnc1,13µM*,-10%,-3,5.8µM*,-5%
Cc1cccc(Cn2c(SCc3ccc(C(=O)NC4CCCCC4)cc3)nc3ccncc32)c1,-9%,/,/,-19%,/
CC(NC(=O)CCCc1nnc2n(C)c(=O)c3sccc3n12)c1ccccc1 (centres undefined),-7%,9%,-21,-7%,-6%
Cc1cc(Cn2nnc3ccccc32)c(O)c(C(C)(C)C)c1,16µM*,-4%,25,16µM*,-10%
CCc1ccc(-c2[nH]nc3nc(-c4ccc(OC)cc4)cc(C(=O)NCCCOC)c23)cc1,0%,/,/,-6%,/
C=CCOc1c(Cl)cc(CNc2ccc(N(C)C)cc2)cc1OC,6.5µM*,16µM*,0,6.5µM*,-15%[9.24 µM]
CCOC(=O)c1c(C)[nH]c(C2=NNC(=Nc3ccccc3OC)SC2)c1C,?,?,-62*,18µM*,?
Cc1ccc(NC(=O)CNc2cccc(S(=O)(=O)N3CCOCC3)c2)cc1F,?,-16%,-10,?,-2%
COCCN(C(=O)Cn1nnc2ccccc21)C(C(=O)NC1CCCCC1)c1ccc(OC)cc1OC (centres undefined),-4%,-2%,-11,-7%,-3%
CCOC(=O)c1csc(N/N=C2\CCc3ccccc32)n1,?,-1%,-93*,?,-3%
O=C(COc1cccc2ccccc12)Nc1ccc(Cl)cc1C(=O)O,?,?,56,?,-29%
CCc1nnc(NC(=O)c2nc(SCc3ccccc3C)ncc2Cl)s1,-16%,/,/,-10%,/
O=C(CSc1nc2ccc(Nc3nc(N4CCOCC4)nc(N4CCOCC4)n3)cc2s1)Nc1ccccc1F,6.5µM*,4%,40,5.8µM*,7%
O=P(COCCOCP(=O)(c1ccccc1)c1ccccc1)(c1ccccc1)c1ccccc1,0%,-5%,-9,-19%,-2%
COC(=O)C1=C(C)N(Cc2ccccc2)C(=NCc2cc(OC)c(OC)c(OC)c2)N[C@H]1c1ccccc1,21µM*,-7%,?,15µM*,-1%
Cn1cc(-c2ccc(C(=O)NCc3cccc(Cl)c3)c3occc23)cn1,?,-22%,?,?,-20%
CCCN1C(=O)/C(=C2\SC(N3CCCCC3)=NC2=O)c2ccccc21,?,-29%,-55*,18µM*,-17%
O=c1[nH]cnc2sc3c(c12)CCC3,-13%,2%,10,-29%,20%
COc1cccc(CNC(=O)Cn2cc3c(n2)-c2c(oc(C(=O)N4CCOCC4)c2C)CC3)c1,18µM*,/,/,21µM*,/
SMILES,DT40 TDP1 CPT,HT1080 IDH1KD tx,IL1B secr inh,TDP1 cell noCPT,HT1080-NT tox
O=C(CSc1nc(-c2cccs2)nc2cc(=O)[nH]n12)Nc1ccccc1Cl,-25%,/,/,?,/
Cc1nc(NCC(=O)c2c[nH]c3ccccc23)sc1C,6.3µM*,/,/,?,/
C/C(=N\NC(=O)c1c(Cl)c(C)nn1C)c1cccc(NC(=O)COc2ccc(Cl)cc2)c1,?,-1%,-12,16µM*,-15%
Cc1ccc(C(=O)c2sc3c(c2N)c(=O)[nH]c(=O)n3CCc2ccccc2)cc1,16µM*,5%,27,16µM*,9%
CCOC(=O)C1CCN(S(=O)(=O)c2ccc(N3CCCCS3(=O)=O)cc2)CC1,-6%,/,/,-29%,/
CCOC(=O)C1CCN(C(=O)C2CCN(S(=O)(=O)c3c(C)noc3/C=C/c3ccc(C)cc3)CC2)CC1,?,/,/,5.2µM*,/
CC(C)(C)c1ccc(COn2c(=O)c(-c3ccco3)[n+]([O-])c3ccccc32)cc1,-6%,2%,8,5%,8%
C/C(=N\NC(=O)c1ccc(F)cc1)c1cccc(NC(=O)c2cccc(F)c2)c1,?,6%,10,?,28%
CC(C)CCn1nnc2sc(-c3ccccc3)cc2c1=O,-8%,/,/,-21%,/
Cc1nn(Cc2noc(C(=O)NCc3ccc4c(c3)OCO4)n2)c(C)c1Br,11%,-12%,-9,-29%,?
Cn1c(=O)c2cc(NC(=O)NCc3ccccc3)ccc2n1Cc1cccc(C(F)(F)F)c1,?,-14%,23,?,-7%
CC[n+]1c(S(=O)(=O)[O-])ccc2ccc(C)cc21,-8%,6%,19,0%,1%
COc1cc(C(O)c2nc(-c3ccc4ccccc4c3)cs2)ccc1F (centres undefined),23µM*,?,-17,21µM*,23µM*
CCOC(=O)c1c(-c2ccccc2)nc2ccc(C)cn12,?,5%,11,16µM*,8%
Cc1ccc(C2=NC(=O)/C(=C/c3cc(O)c(O)c(Br)c3)S2)cc1,18µM*,-17%,33,16µM*,-11%
Cc1cccc(CS(=O)(=O)Cc2ccc(C(=O)NCc3ccc(Cl)cc3)o2)c1,16µM*,/,/,23µM*,/
COc1ccc(OC)c(CN2C(=O)CCC2(C)c2nnnn2-c2c(C)cccc2C)c1 (centres undefined),?,0%,-5,-29%,6%
Cc1ccc2nc(-c3ccc(C#N)cc3)c(Cc3ccccc3C(F)(F)F)n2c1,23µM*,?,-9,?,?
COc1ccc(N2CCN(S(=O)(=O)c3cn(C)cn3)CC2)cc1,0%,2%,9,26%,0%
CCOc1ccc(-n2c(-c3ccc(OC)cc3)c[n+]3c2CCCCC3)cc1,0.21µM*,3.7µM*,-70*,0.029µM*,?
COc1cc(C2c3cc4c(cc3OC(NNC(N)=S)C2C)OCO4)cc(OC)c1OC (centres undefined),1.3µM*,?,?,0.92µM*,1.8µM*
CC1(C(=O)Nc2cnc3ccccc3c2)CCN1Cc1ccc(-c2ccccc2)o1 (centres undefined),?,1%,-22,16µM*,-21%

# Compound activity from PubChem.
